PfM18AAP inh: blocks P. falciparum M18 aspartyl aminopeptidase; recombinant PfM18AAP, H-Glu-NHMec fluorogenic cleavage; AID 1822; 290,000 compounds, 1.2% hits; inhibition, % at 7.35 µM;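 active means inhibition above the campaign mean inhibition over all tested compounds plus 3 SD, cut at about 28% in these data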
HDAC3 inh: inhibitors of human histone deacetylase 3 | O15379 | recombinant HDAC3, fluorogenic peptide/trypsin coupled, fluorescence | inhibition, % at 8.3 µM | 320,000 compounds, 0.15% hits; in the data active means inhibition above about 26%, passing the limit was not always enough; inconclusive means no clear call, values can overlap the other calls
SUMO HTRF inh: inhibitors of human SUMOylation (UBC9); P63279; HTRF SUMOylation assay, SAE1/SAE2 + UBC9, in vitro; inhibition, % at 35 µM; 290,000 compounds, 0.36% hits; AID 2006; in the data active means inhibition above about 50%, passing the limit was not always enough; inconclusive means no clear call, values can overlap the other calls
p97 inhibitor: human p97 ATPase inhibition. 220,000 compounds, 0.42% hits. AID 1481. inhibition, % at 8 µM. recombinant p97 ATPase, Kinase-Glo ATP luminescence, 3 h. P55072; in the data active means inhibition above about 15%
Target sequence (P55072 whole entry, looked up): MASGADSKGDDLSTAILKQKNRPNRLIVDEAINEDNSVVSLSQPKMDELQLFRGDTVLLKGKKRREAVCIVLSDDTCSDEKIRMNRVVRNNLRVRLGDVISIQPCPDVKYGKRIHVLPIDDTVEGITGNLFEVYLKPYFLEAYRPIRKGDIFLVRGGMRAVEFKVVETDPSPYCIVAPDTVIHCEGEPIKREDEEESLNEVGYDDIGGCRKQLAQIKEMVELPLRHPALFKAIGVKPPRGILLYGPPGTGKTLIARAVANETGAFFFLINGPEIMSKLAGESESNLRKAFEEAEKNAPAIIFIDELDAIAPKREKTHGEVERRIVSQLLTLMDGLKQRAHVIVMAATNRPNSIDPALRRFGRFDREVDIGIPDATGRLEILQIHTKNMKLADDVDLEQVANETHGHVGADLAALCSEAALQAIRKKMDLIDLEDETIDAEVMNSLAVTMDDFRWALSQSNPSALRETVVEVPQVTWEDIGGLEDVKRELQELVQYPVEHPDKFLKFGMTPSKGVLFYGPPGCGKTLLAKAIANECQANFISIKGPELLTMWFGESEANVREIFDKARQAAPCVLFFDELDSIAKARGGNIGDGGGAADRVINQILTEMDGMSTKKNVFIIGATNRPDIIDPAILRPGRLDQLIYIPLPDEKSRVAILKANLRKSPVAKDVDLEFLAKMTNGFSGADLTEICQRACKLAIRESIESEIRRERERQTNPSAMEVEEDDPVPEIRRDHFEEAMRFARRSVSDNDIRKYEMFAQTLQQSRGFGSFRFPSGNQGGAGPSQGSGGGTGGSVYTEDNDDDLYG
PHOSPHO1 block: inhibitors of human PHOSPHO1 phosphatase | Q8TCT1 | recombinant PHOSPHO1, absorbance phosphatase assay | inhibition, % at 13.3 µM | 290,000 compounds, 1.1% hits | AID 1565; in the data active means inhibition above about 60%
G6PDH counter: counter-screen for G6PDH assay hits: L. mesenteroides G6PDH inhibition; Purified L. mesenteroides G6PDH, diaphorase/resazurin coupled fluorescence, 45 min; inhibition, % at 5 µM; 200,000 compounds, 0.12% hits; in the data active means inhibition above about 50%
A number is an active result; - = inactive; ? = inconclusive; . = no result shown. Only some compounds are listed: those with a hit (about 2.5% of all), similar ones and a draw of the others.

SMILES	PfM18AAP inh	HDAC3 inh	SUMO HTRF inh	p97 inhibitor	PHOSPHO1 block	G6PDH counter
c1ccc(-n2nnc3c(N4CCOCC4)ncnc32)cc1	-	-	-	-	68	-
COc1ccc(-n2c(SC3CCOC3=O)nc3ccccc3c2=O)cc1Cl (configuration not stated)	-	-	-	-	-	-
COc1cc(CN(C)Cc2ccccc2)cc(OC)c1O	-	-	-	-	-	51
CC(C)Oc1ccc(C(=O)Nc2ccc(N(C)C)cc2)cc1	-	-	-	-	76	-
Cc1nc(-c2cccc(NC(=O)COc3ccc(Cl)cc3)c2)cs1	-	-	-	.	66	.
Cc1ccc(-c2nnc3sc(C4COc5ccccc5O4)nn23)cc1 (configuration not stated)	-	-	-	-	-	-
CCOc1ccc(C(=O)CCC(=O)NCC(=O)Nc2c(C)cccc2C)cc1	.	-	.	.	.	.
O=C(Nc1ccncc1)c1cccc(S(=O)(=O)N2CCCC2)c1	-	.	-	.	-	.
COc1ccc(OC)c2c1C(=O)c1ccccc1C2=O	-	-	50	-	95	-
COc1cccc(C(=O)n2c(SC)nc3cc4c(cc32)OCCO4)c1	-	92	-	-	-	-
CCOc1cc(/C=N/NC(=O)c2ccc(-c3csc(Nc4ccc(C)cc4)n3)cc2)ccc1OCC(=O)O	-	.	-	-	-	-
CCC(OC(=O)CN1C(=O)C(=O)c2ccccc21)C(=O)Nc1ccccc1OC (configuration not stated)	-	.	-	.	-	.
COc1ccccc1CNC(=O)C(C)n1cccc1C(=O)c1ccccc1 (configuration not stated)	-	-	.	.	64	.
CCc1nnc(NC(=O)CN2C(=O)c3ccccc3C2=O)s1	-	-	-	-	74	-
COc1c(-c2ccc([N+](=O)[O-])cc2[N+](=O)[O-])c(=O)n(C)c(=O)n1C	-	-	-	.	-	.
COc1ccc2nc(NC(=O)CSc3nc(C)cc(=O)[nH]3)sc2c1	-	-	-	-	74	-
C=CC[C@@H](CC(=O)N(CCO)Cc1ccccc1)C(=O)N[C@H](C)COC(=O)[C@@H](CC=C)Cc1ccc(F)cc1	.	-	.	.	.	.
O=C(CN1C(=O)NC2(CCCCC2)C1=O)N1CCN(S(=O)(=O)/C=C/c2ccccc2)CC1	.	-	.	.	.	.
N#Cc1ccc(OCC(=O)NCC(c2cccs2)N2CCOCC2)cc1 (configuration not stated)	-	-	-	.	-	.
O=C(CSc1ncc(-c2ccccc2)[nH]1)Nc1cccc(O)c1	-	-	-	-	93.5	-
O=C(Nc1ccccc1NC(=O)c1csnn1)c1csnn1	73.4	-	-	-	-	-
S=C(NCCc1ccccc1)Nc1ccccn1	-	-	-	-	-	-
CCN(CC)c1ccc(NC(=O)c2ccccc2)cc1S(=O)(=O)Nc1ccccc1OC	-	-	-	-	95	-
COC(=O)c1ccc(NC(=O)c2ccc(NS(=O)(=O)c3cccc4cccnc34)cc2)cc1	-	-	-	.	-	.
COC(=O)c1ccccc1NC(=O)CSc1n[nH]c(CC(C)C)n1	-	-	-	-	-	-
SMILES	PfM18AAP inh	HDAC3 inh	SUMO HTRF inh	p97 inhibitor	PHOSPHO1 block	G6PDH counter
Cc1ccc(C(=O)N/N=C\c2ccc(-c3ccc([N+](=O)[O-])cc3)o2)cn1	-	-	-	-	-	.
Cn1c(SCC(=O)NC2CC2)nnc1-c1ccco1	-	-	-	-	-	-
O=C(CCC1CCCN(C(=O)c2ccc3cc[nH]c3c2)C1)N1CCN(c2ccccn2)CC1 (configuration not stated)	-	-	-	-	-	-
N#CC1=C(SCc2ccccc2)NC2=C(C(=O)CCC2)C1c1ccc2c(c1)OCO2 (configuration not stated)	-	-	-	-	93	-
O=C(CSc1ncnc2scc(-c3ccc(F)cc3)c12)c1ccc2c(c1)OCCO2	-	81	-	-	-	-
O=C(CSc1ccc2nnc(-c3ccccn3)n2n1)Nc1ccc(F)cc1F	-	-	-	.	-	.
Oc1cc2ccccc2cc1-c1n[nH]c(=S)o1	-	-	-	-	95.5	-
Cc1ccccc1CCN(C(=O)c1csnn1)C(C(=O)NC1CCCC1)c1ccncc1 (configuration not stated)	-	-	-	.	-	.
CCn1c(SCC(=O)N2CCN(c3ccc(Cl)cc3)CC2)nc2ccccc2c1=O	-	-	-	-	66	-
O=S(=O)(c1ccc(Cl)c(Cl)c1)c1snnc1-c1ccccc1	-	.	-	23	-	-
CCOCCCNCc1ccc(OCC(=O)N2CCOCC2)c(OC)c1	-	-	-	-	60	-
O=C(CSC(=S)N1CCCC1)NCC(=O)Nc1ccc(F)c(F)c1	-	-	-	.	-	.
Fc1ccc(-c2ccnc3nc(N4CCOCC4)nn23)cc1	-	-	52	-	-	-
CC1=C([N+](=O)[O-])C(c2ccccc2Cl)NC(=O)N1C (configuration not stated)	-	-	-	.	60	.
CCn1c2ccccc2c2nnc(NN)nc21	31	-	-	-	-	-
CCN1/C(=C/c2ccc3cc(C)ccc3[n+]2CC)Sc2ccccc21	49	-	-	-	-	-
CCOc1ccc(NC(=S)N(CCOC)C(C)c2ccco2)cc1 (configuration not stated)	-	-	-	-	-	.
CCCCC(=O)Nc1ccc(N2CCN(C(=O)c3ccco3)CC2)cc1	-	-	-	.	-	.
S=C(NCCOCCOCCNC(=S)Nc1ccccc1)Nc1ccccc1	28	-	-	-	-	-
CCC(=O)c1ccccc1OCCN1CCN(CC)CC1	31	-	-	-	-	-
Cc1ccnc(S(=O)(=O)Cc2ccc([N+](=O)[O-])cc2)n1	-	-	-	.	-	.
COc1cc(OC)cc(C(=O)Nc2ccc(S(=O)(=O)N3CCOCC3)cc2)c1	-	-	-	.	.	.
COc1ccc(C(=O)NNC(=S)NC(=O)/C=C/c2cccs2)cc1	-	-	-	-	89.7	-
CCOc1cc(C(=S)N2CCCC2)ccc1OC	-	-	-	.	-	.
CCCCCCSc1ccc([C@@H]2[C@@H]3C(=O)N(C)C(=O)[C@@H]3[C@]3(C(=O)OC)CCCCN23)cc1OC	.	36	.	.	.	.
Cc1nc(S/C(=C/c2ccc(OCc3ccc(C(=O)O)cc3)cc2)C(=O)O)n[nH]1	-	-	58	-	-	-
CCc1cc(C(=O)N2CCCC(Nc3ccc(F)c(F)c3)C2)n(C)n1 (configuration not stated)	-	-	-	.	-	.
Cc1ccc(-c2csc3ncnc(SCC(=O)c4ccc5c(c4)OCCO5)c23)cc1	-	-	-	-	-	-
CCCCN1C(=O)C(O)(CC(=O)c2c(C)coc2C)c2ccccc21 (configuration not stated)	-	-	-	-	-	-
Cn1c(CO)cnc1SCc1c(Cl)cccc1Cl	-	-	-	-	74	-

Source: PubChem (several laboratories)
